Laboratory results published in PubChem BioAssay (NCATS).
Inconclusive results are not listed. Entries that show only a call come without a potency. Unmarked numbers belong to inactive results. Calls of active or inactive are those of the source. The call rests on the fitted dose curve; in most records, active means well fitted inhibition curve with a large enough effect; inconclusive means small, poorly fitted or top-dose-only effect; inactive means no such curve, though single readings can be large or run the other way.

Experiment: BET inhibitor-based combinations targeting novel dependencies in MECOM-rearranged (r) AML: HNT-34 cell line (AID 2202234); further: nearly all actives have a fitted effect of over 35% in size
Details: HNT-34 AML viability, CellTiter-Glo luminescence, 48 h; series mostly up to 46 µM
Text: Ecotropic viral insertion site 1 (EVI1) is located on chromosome 3q26.2 as part of the MECOM (MDS and EVI1 complex) locus. Under normal hematopoiesis, EVI1 is a regulator of hematopoietic stem cell maintenance and self-renewal and EVI1 levels decrease as the cells differentiate. In approximately 5-10% of de novo acute myeloid leukemia (AML) EVI1 is aberrantly expressed, including Chromosomal inv(3)(q21;q26.2) or t(3;3)(q21;q26.2) alterations (MECOM-r) that account for about 50% of AML with EVI1 overexpression 31. AMLs with high levels of EVI1 have a poor prognosis and an overall survival time averaging between 10-14 months. EVI1 overexpression confers resistance in leukemia cells, highlighting the need to develop new targeted therapies for EVI1 overexpressing AMLs. Here, we performed an unbiased chemical drug screening by evaluating the single agent activity of a collection of 2,480 oncology-focused, approved and investigational drugs (NCATS Mechanism Interrogation Plates, MIPE v5.0) against a panel of seven AML cell lines. These included four MECOM-r cell-lines (AML-191, AML-194, UCSD-AML1 and HNT-34) and three non-MECOM-r AMLs (MV4-11, OCI-AML3 and SET-2). Exploiting the mechanistic redundancy built in the library, we identified target-level sensitivities in MECOM-r AML cells and relative activity as compared to other AML subtypes.
A collection of 2480 mechanistically annotated dugs (MIPE v5.0) was used to screen four 3q26.2 rearranged AML cell lines and three non-3q26.2 rearranged AML cell lines. This library purposely exploits redundancy by including multiple inhibitors of key onco-targets, while simultaneously encompassing mechanistic diversity, targeting more than 800 distinct mechanisms of action. Briefly, cells were seeded in 5 uL of growth media using a Multidrop Combi dispenser into 1536 well white polystyrene tissue culture treated plates (Corning) at a density of 500cells/well. For each cell-line, for each of the 2480 drugs in MIPE v5.0 library, an 11-point dose curve was generated via a 1536 pin-tool. Plates were incubated for 48 hr at standard incubator conditions, covered by a stainless steel gasketed lid to prevent evaporation. Cell viability was determined by luminescence based, Cell Titer Glo assay (Promega). In detail, 3 uL of Cell Titer Glo were added to each well and plates were incubated at room temperature for 15 min with a stainless-steel lid in place. Luminescence readings were taken using a Viewlux (PerkinElmer) with a 2 s exposure time per plate. Compound dose-response curves were normalized to DMSO and empty well controls on each plate. Quantitative drug activity data from dose-response curves was determined utilizing area Under the Curve (AUC) and Z-transformed AUC (Z-AUC, a mean-centering transformation applied to each individual cell-line screened).
Potency means the concentration at half of the fitted maximal effect.

| SMILES | Potency | viability (% of control) |
| --- | --- | --- |
| O=C1CCc2cc(OCCCCc3nnnn3C3CCCCC3)ccc2N1 | inactive |  |
| COc1cc2c(cc1Cc1cccc(Cl)c1F)c(=O)c(C(=O)O)cn2[C@H](CO)C(C)C | 3.72 µM (active) |  |
| COc1ccc(-c2nc3ccc(C4=NNC(=O)CC4C)cc3[nH]2)cc1 (stereo not given) | 8.33 µM (active) |  |
| CC(=O)c1c(C)c2cnc(Nc3ccc(N4CCNCC4)cn3)nc2n(C2CCCC2)c1=O | 16.6 µM (active) |  |
| Nc1ncn([C@@H]2O[C@H](CO)[C@@H](O)[C@H]2O)c(=O)n1 | 4.68 µM (active) |  |
| COc1cc(C(=O)NC2CCN(C)CC2)c(F)cc1Nc1ncc2c(n1)N(C1CCCC1)CC(F)(F)C(=O)N2C | 0.105 µM (active) |  |
| CS(=O)(=O)OCCCCOS(C)(=O)=O | inactive |  |
| C[C@@H]1CN(Cc2ccc(F)cc2)[C@@H](C)CN1C(=O)c1cc2c(C(=O)C(=O)N(C)C)cn(C)c2cc1Cl | inactive |  |
| CN1CCN(c2cc(C(=O)Nc3ccc4c(c3)-c3c(c(C(N)=O)nn3-c3ccc(F)cc3)CC4)c(Cl)cn2)CC1 | 7.42 µM (active) |  |
| O=c1c(O)c(-c2ccc(O)c(O)c2)oc2cc(O)cc(O)c12 | inactive |  |
| Cc1cc2c(cc1C1(c3ccc(C(=O)O)cn3)CC1)C(C)(C)CCC2(C)C | inactive |  |
| O=c1c(O)c(-c2cc(O)c(O)c(O)c2)oc2cc(O)cc(O)c12 | inactive |  |
| O=C(Nc1ccccc1Br)N[C@@H]1CCN(c2ccc(C(F)(F)F)cn2)C1 | inactive |  |
| CCn1c(C(=O)N(C2CC2)C2CC2)cc2c3c(ncn3C)c(Nc3cc(C)n(C)n3)nc21 | 16.6 µM (active) |  |
| COc1ccc2c(c1)c(CC(=O)O)c(C)n2C(=O)c1ccc(Cl)cc1 | inactive |  |
| CCNC(=O)c1cc2c(-c3cc(OCCN4CCCC4)c(Cl)cc3Cl)nc(N)nc2s1 | 1.82 µM (active) |  |
| CCCCOc1c(C(=O)c2c(F)cc(C)cc2F)cnc2n[nH]cc12 | 2.95 µM (active) |  |
| O=P(O)(O)C(O)(Cn1ccnc1)P(=O)(O)O |  | 108% [at 5.12 µM] |
| CC(C)N(CCCNC(=O)Nc1ccc(C(C)(C)C)cc1)C[C@H]1O[C@@H](n2ccc3c(N)ncnc32)[C@H](O)[C@@H]1O | inactive |  |
| COc1cc(C[C@@H](CO)[C@H](CO)Cc2ccc(O)c(OC)c2)ccc1O | inactive |  |

| SMILES | Potency | viability (% of control) |
| --- | --- | --- |
| Cc1cc(C(C)Nc2ccccc2)c2nc(N3CCOCC3)cc(=O)n2c1 (stereo not given) | 16.6 µM (active) |  |
| O=C(Nc1ccc2c(c1)CCN(Cc1ncn[nH]1)C2)c1ccccc1-c1ccc(C(F)(F)F)cc1 | inactive |  |
| Cc1cnc(NC(=O)C2=C(O)c3ccccc3S(=O)(=O)N2C)s1 | inactive |  |
| CCC1(C)CC(=O)NC1=O (stereo not given) | inactive |  |
| O=C(c1ccc(C(=O)N2CCC(N3CCCC3)CC2)c(Nc2ccccc2)c1)N1CCC(N2CCCC2)CC1 | inactive |  |
| CCCc1nc2c(C)cc(-c3nc4ccccc4n3C)cc2n1Cc1ccc(-c2ccccc2C(=O)O)cc1 | inactive |  |
| CN1CCC(CNc2ccc3ncc(-c4cccc(OC(F)(F)F)c4)n3n2)CC1 | 5.25 µM (active) |  |
| CS(=O)(=O)c1ccc(C2=C(c3ccccc3)C(=O)OC2)cc1 | inactive |  |
| N[C@@H](Cc1ccc(O)c(O)c1)C(=O)O | inactive |  |
| CCCc1nc(C(C)(C)O)c(C(=O)O)n1Cc1ccc(-c2ccccc2-c2nn[nH]n2)cc1 | inactive |  |
| Cc1cc(Nc2cc(CN3CCOCC3)c3nc(C)c(Cc4ccc(Cl)cc4F)n3n2)n[nH]1 | 2.35 µM (active) |  |
| NC(=O)NO | inactive |  |
| O=c1oc2c(O)c(O)cc3c(=O)oc4c(O)c(O)cc1c4c23 | inactive |  |
| CO[C@H]1C[C@@H]2CC[C@@H](C)[C@@](O)(O2)C(=O)C(=O)N2CCCC[C@H]2C(=O)O[C@H]([C@H](C)C[C@@H]2CC[C@@H](OP(C)(C)=O)[C@H](OC)C2)CC(=O)[C@H](C)/C=C(\C)[C@@H](O)[C@@H](OC)C(=O)[C@H](C)C[C@H](C)/C=C/C=C/C=C/1C | 1.48 µM (active) |  |
| CCOC(=O)C=C[C@H](C[C@@H]1CCNC1=O)NC(=O)[C@@H](CC(=O)[C@@H](NC(=O)c1cc(C)on1)C(C)C)Cc1ccc(F)cc1 | inactive |  |
| CC1(C)NC(=O)N(c2ccc([N+](=O)[O-])c(C(F)(F)F)c2)C1=O | inactive |  |
| CCOc1cc2c(c(F)c1OCC)C(=N)N(CC(=O)c1cc(N3CCOCC3)c(OC)c(C(C)(C)C)c1)C2 | 8.33 µM (active) |  |
| Clc1ccc2nsnc2c1NC1=NCCN1 | inactive |  |
| C[C@H](NC(=O)[C@@H](O)c1cc(F)cc(F)c1)C(=O)N[C@@H]1C(=O)N(C)c2ccccc2-c2ccccc21 | inactive |  |
| CC1=NN(c2ccccc2)C(=O)C1 | inactive |  |
